Measured values: PubChem BioAssay (NCATS)
Results filed as inconclusive are left out. Where a call stands in place of a potency, no number is given. Calls of active or inactive are those of the source. Unless noted, calls come from the whole dose curve; as a rule, active = well fitted curve in the direction sought with a large enough effect; inconclusive = small, poorly fitted or top-dose-only effect, or another doubt; inactive = no such curve, though single readings can be large; an effect the other way counts as inactive or inconclusive.

What was measured:
[1] = target: Cytochrome P450 1A2 (Homo sapiens) (UniProt P05177); assay: p450-cyp1a2 (AID 410; calls by dose curve; note: potency is the fitted concentration of half-maximal effect)
Outline: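 Inhibition was calculated relative to 57 uM furafylline (full inhibition). The reaction used human CYP1A2 at 20nM with Luciferin-ME at its Km, 100uM, driven by an NADPH-regenerating system for 60 min at room temperature.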

[2] = target: Mitogen-activated protein kinase 10 (Mus musculus) (UniProt Q61831); assay: JNK3 AlphaScreen Assay (AID 530; active = well fitted curve in either direction with a large enough effect, not every such curve was filed as active;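 note: kinase came from lysate of stimulated human HepG2 cells; signal reports phosphorylation of biotinylated GST-cJun 1-79 at Ser73 with 10 µM ATP; series mostly up to about 57 µM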)
Outline: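 Room-temperature AlphaScreen kinase assay; pre-activated HepG2 lysate as JNK3 source, biotin-GST-cJun(1-79) substrate, 10 uM ATP, compound 15 min preincubation.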

[3] = target: 3',5'-cyclic-AMP phosphodiesterase 4B (Homo sapiens) (UniProt Q07343); assay: qHTS Assay for Inhibitors of PDE-IV (AID 607; active = well fitted activation curve with a large enough effect in the main read-out, with a control signal flat, not every such curve was filed as active)
Outline: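 HEK293 ACTOne cells with CNG channel (1000/well), endogenous PDE4; membrane potential dye, compounds up to 22.9 uM final. Fluorescence Ex 535/Em 590; RO 20-1724 (100 uM final) as reference.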

[4] = target: Cytochrome P450 3A4 (Homo sapiens) (UniProt P08684); assay: qHTS Assay for Inhibitors and Substrates of Cytochrome P450 3A4 (AID 884); note: nearly all actives have a fitted effect of over 50% in size; note: potency is the fitted concentration of half-maximal effect
Outline: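 20 nM human CYP3A4 with 25 uM Luciferin-PPXE (at KM) in 200 mM KPO4, preincubated 10 min with compound; NADPH regeneration started a 60 min RT reaction. Luciferin detected by luminescence, normalized to 57 uM ketoconazole as full inhibition.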

[5] = target: Cytochrome P450 3A4 (Homo sapiens) (UniProt P08684); assay: qHTS Assay for Activators of Cytochrome P450 3A4 (AID 885); note: nearly all actives have a fitted effect of over 65% in size
Outline: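 Human CYP3A4 (20 nM) with Luciferin-PPXE at 25 uM (its KM) in 200 mM KPO4; 10 min compound preincubation, then NADPH regeneration and 60 min reaction at RT. Luciferin read by luminescence; normalized to 57 uM ketoconazole full inhibition.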

[6] = target: Cytochrome P450 2C9 (Homo sapiens) (UniProt P11712); assay: qHTS Assay for Inhibitors and Substrates of Cytochrome P450 2C9 (AID 883); note: potency is the fitted concentration of half-maximal effect; nearly all actives have a fitted effect of over 60% in size
Outline: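 Inhibition of CYP2C9 is scored as loss of luminescence, with 57uM sulphaphenazole defining 100% inhibition. Substrate Luciferin-H is used at 100uM, equal to its KM; enzyme at 10nM in 25mM KPO4, 60 min at 37C with NADPH regeneration.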

[7] = target: Cytochrome P450 2C19 (Homo sapiens) (UniProt P33261); assay: qHTS Assay for Inhibitors and Substrates of Cytochrome P450 2C19 (AID 899); note: nearly all actives have a fitted effect of over 60% in size; note: potency is the fitted concentration of half-maximal effect
Outline: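 5nM enzyme + 10uM Luciferin-H EGE (=KM), 50mM KPO4; cpd pin-transferred, 10 min 37C; NADPH regen, 60 min 37C; stopped w/ luciferin detection reagent, 20 min; luminescence. Normalized to 57uM ketoconazole (AC100).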

[8] = target: Cytochrome P450 2D6 (Homo sapiens) (UniProt P10635); assay: qHTS Assay for Inhibitors and Substrates of Cytochrome P450 2D6 (AID 891); note: nearly all actives have a fitted effect of over 60% in size; note: potency is the fitted concentration of half-maximal effect
Outline: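 Human CYP2D6 (5 nM) with 30 uM Luciferin-ME EGE (at Km) in 100 mM KPO4, compound preincubated 10 min, then NADPH regeneration system for 60 min at room temperature. Luciferin read by luminescence; normalized to 1.43 uM quinidine.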

Chain of Cytochrome P450 2C9 (Homo sapiens) (P11712 whole entry, looked up): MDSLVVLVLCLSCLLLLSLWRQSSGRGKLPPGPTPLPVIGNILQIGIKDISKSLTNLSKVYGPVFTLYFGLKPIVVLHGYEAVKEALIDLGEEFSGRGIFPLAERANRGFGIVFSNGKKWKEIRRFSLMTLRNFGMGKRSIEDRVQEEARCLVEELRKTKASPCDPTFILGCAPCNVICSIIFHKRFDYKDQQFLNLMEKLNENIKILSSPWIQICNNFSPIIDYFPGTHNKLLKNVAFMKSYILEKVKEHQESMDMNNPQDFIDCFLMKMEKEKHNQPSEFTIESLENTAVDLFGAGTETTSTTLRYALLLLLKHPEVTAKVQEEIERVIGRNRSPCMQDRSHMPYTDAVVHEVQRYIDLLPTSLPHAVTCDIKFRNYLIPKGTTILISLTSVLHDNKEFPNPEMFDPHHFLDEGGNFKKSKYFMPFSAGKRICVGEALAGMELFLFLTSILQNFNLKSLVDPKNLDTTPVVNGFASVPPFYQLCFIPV
Chain of Cytochrome P450 3A4 (Homo sapiens) (P08684 whole entry, looked up): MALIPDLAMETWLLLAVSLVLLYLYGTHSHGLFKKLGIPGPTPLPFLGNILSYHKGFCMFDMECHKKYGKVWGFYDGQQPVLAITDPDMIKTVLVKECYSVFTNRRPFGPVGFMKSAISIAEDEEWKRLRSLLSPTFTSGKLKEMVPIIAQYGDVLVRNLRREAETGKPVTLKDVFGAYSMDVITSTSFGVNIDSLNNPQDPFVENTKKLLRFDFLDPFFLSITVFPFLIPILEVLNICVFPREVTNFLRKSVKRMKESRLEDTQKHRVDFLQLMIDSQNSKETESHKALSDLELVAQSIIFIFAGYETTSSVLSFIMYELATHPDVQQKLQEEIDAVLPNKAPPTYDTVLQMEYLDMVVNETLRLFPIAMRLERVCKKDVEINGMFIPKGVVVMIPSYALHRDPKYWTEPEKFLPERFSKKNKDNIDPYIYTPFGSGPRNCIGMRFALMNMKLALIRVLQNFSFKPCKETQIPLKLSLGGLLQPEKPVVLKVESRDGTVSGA
Chain of Cytochrome P450 2D6 (Homo sapiens) (P10635 whole entry, looked up): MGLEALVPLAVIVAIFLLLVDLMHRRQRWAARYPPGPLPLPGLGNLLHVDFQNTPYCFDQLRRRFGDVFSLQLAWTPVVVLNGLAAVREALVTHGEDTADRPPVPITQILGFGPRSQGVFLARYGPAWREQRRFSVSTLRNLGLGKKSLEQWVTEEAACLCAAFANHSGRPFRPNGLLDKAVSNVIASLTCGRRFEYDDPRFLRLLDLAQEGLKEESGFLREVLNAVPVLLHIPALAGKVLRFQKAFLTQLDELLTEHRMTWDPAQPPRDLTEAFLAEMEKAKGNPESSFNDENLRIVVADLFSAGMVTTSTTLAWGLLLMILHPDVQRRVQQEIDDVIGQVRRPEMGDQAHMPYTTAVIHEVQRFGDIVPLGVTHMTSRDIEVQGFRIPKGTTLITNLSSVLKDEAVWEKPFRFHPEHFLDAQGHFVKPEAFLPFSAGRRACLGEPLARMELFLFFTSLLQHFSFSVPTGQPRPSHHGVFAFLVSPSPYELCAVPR
Chain of Cytochrome P450 1A2 (Homo sapiens) (P05177 whole entry, looked up): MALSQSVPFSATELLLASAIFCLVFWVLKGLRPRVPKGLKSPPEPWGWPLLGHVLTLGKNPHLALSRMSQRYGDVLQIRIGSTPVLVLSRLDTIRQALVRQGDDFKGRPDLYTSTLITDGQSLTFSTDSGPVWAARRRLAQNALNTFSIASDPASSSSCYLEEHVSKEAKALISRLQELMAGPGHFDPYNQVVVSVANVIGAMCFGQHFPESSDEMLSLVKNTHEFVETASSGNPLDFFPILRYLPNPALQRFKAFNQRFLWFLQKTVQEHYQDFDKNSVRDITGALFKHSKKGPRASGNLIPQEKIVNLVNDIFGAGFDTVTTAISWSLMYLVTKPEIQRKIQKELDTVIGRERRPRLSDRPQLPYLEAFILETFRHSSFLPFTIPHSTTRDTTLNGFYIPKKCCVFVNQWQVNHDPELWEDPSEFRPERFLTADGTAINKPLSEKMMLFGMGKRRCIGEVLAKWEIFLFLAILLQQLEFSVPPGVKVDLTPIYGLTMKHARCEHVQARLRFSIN
Chain of Cytochrome P450 2C19 (Homo sapiens) (P33261 whole entry, looked up): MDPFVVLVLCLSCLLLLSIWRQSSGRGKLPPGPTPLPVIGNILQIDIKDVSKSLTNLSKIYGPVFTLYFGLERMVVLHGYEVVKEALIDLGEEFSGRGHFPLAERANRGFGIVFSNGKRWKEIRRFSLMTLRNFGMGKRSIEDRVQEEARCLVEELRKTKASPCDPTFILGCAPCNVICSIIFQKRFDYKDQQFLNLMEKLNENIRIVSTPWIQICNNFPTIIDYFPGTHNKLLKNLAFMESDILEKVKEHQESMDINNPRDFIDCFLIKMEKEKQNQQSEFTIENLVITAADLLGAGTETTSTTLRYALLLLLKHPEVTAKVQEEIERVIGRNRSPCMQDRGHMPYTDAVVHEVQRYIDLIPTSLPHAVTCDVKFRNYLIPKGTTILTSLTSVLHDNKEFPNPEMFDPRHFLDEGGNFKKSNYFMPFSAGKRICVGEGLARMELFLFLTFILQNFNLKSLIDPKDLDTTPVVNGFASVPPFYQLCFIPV
Chain of 3',5'-cyclic-AMP phosphodiesterase 4B (Homo sapiens) (Q07343 whole entry, looked up): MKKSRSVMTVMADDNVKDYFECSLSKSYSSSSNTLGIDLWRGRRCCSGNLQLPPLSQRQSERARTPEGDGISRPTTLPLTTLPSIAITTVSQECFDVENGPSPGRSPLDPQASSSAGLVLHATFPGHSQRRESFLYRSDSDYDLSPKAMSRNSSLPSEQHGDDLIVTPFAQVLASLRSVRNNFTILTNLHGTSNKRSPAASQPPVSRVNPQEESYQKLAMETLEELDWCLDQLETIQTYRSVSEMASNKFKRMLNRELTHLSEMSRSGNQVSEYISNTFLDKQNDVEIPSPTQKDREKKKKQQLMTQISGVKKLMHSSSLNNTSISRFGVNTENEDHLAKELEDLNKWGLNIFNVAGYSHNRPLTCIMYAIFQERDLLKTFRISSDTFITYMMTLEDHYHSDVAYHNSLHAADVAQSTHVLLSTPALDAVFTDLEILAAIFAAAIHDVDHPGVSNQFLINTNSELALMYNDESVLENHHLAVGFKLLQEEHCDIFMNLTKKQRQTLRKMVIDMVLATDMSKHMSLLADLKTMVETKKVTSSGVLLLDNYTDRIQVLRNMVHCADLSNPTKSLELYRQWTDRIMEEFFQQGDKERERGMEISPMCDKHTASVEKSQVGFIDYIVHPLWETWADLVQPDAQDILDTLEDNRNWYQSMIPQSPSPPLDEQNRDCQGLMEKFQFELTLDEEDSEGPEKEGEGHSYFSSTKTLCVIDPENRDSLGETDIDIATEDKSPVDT

SMILES	Potency [1]	Potency [2]	Potency [3]	Potency [4]	Potency [5]	Potency [6]	Potency [7]	Potency [8]
COC(=O)[C@@]1(Cc2ccc(F)cc2)[C@@H]2[C@@H](CC(=O)[C@H]2CC(=O)C(=O)N(C)C)CN1C(=O)c1ccccc1	inactive	inactive	inactive	6.31 µM (active)	inactive	–	–	–
C[C@@H](C(=O)Nc1ccc2ccccc2c1)[C@@H]1C[C@@]1(C)[C@@H](N)c1ccccc1	15.8 µM (active)	inactive	inactive	7.94 µM (active)	inactive	–	–	–
C[C@@H](C(=O)Nc1ccc2ccccc2c1)[C@H]1C[C@]1(C)[C@H](NC(=O)c1cnccn1)c1ccccc1	25.1 µM (active)	inactive	inactive	0.631 µM (active)	inactive	5.01 µM (active)	–	–
COC(=O)[C@@]1(Cc2ccc(F)cc2)[C@H]2c3cc(C(=O)N4CCCC4)n(CCc4c[nH]c5ccccc45)c3C[C@H]2CN1C(=O)c1ccccc1	inactive	inactive	inactive	–	inactive	2.51 µM (active)	–	–
COC(=O)[C@@]1(Cc2ccccc2)[C@H]2c3cc(C(=O)N4CCCC4)n(Cc4cccc5ccccc45)c3C[C@H]2CN1C(=O)c1ccccc1	15.8 µM (active)	inactive	inactive	1.58 µM (active)	inactive	0.251 µM (active)	2.51 µM (active)	–
COC(=O)[C@@]1(Cc2ccc(OC)cc2)[C@H]2c3cc(C(=O)N(C)C)[nH]c3C[C@H]2CN1C(=O)c1ccccc1	20 µM (active)	inactive	inactive	1.58 µM (active)	inactive	3.98 µM (active)	5.01 µM (active)	–
COC(=O)[C@@H]1C[C@H]1[C@@H](NC(=O)OCc1ccccc1)c1ccccc1	0.2 µM (active)	inactive	inactive	–	–	20 µM (active)	2.51 µM (active)	–
COC(=O)Cn1c(C(=O)N2CCCC2)cc2c1C[C@H]1CN(C(=O)c3ccccc3)[C@@](Cc3ccc(F)cc3)(C(=O)OC)[C@@H]21	15.8 µM (active)	inactive	inactive	3.16 µM (active)	inactive	–	–	–
C[C@@H](C(=O)NCc1cccc2ccccc12)[C@H]1C[C@]1(C)[C@H](NC(=O)OCc1ccccc1)c1ccccc1	25.1 µM (active)	inactive	inactive	0.398 µM (active)	inactive	3.16 µM (active)	2.51 µM (active)	–
COC(=O)[C@@]1(Cc2ccc(OC)cc2)[C@H]2c3cc(C(=O)N4CCCC4)n(Cc4ccc(C(F)(F)F)nc4)c3C[C@H]2CN1C(=O)c1ccccc1	inactive	inactive	inactive	3.16 µM (active)	inactive	–	–	–
COC(=O)[C@@H]1C[C@H]1[C@@H](NC(=O)Oc1ccc(F)cc1)c1ccccc1	3.16 µM (active)	inactive	inactive	–	inactive	3.98 µM (active)	–	–
CCCC1(C(=O)OC)C=C2C(=C(c3ccccc3)C(=O)C2C)CN1 (stereo not given)	15.8 µM (active)	inactive	inactive	–	inactive	5.01 µM (active)	7.94 µM (active)	–
COC(=O)[C@@]1(Cc2ccccc2)[C@H]2c3cc(C(=O)N(C)C)n(Cc4ccsc4Br)c3C[C@H]2CN1C(=O)c1ccccc1	inactive	inactive	inactive	1.58 µM (active)	inactive	3.98 µM (active)	2 µM (active)	–
COC(=O)[C@@]1(Cc2ccc(F)cc2)[C@H]2c3cc(C(=O)N4CCCC4)n(Cc4ccccc4)c3C[C@H]2CN1C(=O)c1ccccc1	20 µM (active)	inactive	inactive	–	inactive	3.98 µM (active)	–	–
COC(=O)N[C@H](c1ccccc1)[C@@]1(C)C[C@@H]1[C@@H](C)C(=O)Nc1ccc2ccccc2c1	12.6 µM (active)	inactive	inactive	0.199 µM (active)	inactive	3.98 µM (active)	3.16 µM (active)	0.0316 µM (active)
CCCCCCN(C(=O)CCCCCN1C(=O)NC(c2ccc(-c3ccccc3)cc2)C(C(=O)OCc2ccccc2)=C1C)C(C(=O)NCCCC)c1ccc(OCC(=O)OC)c(C(=O)OC)c1 (stereo not given)	12.6 µM (active)	inactive	inactive	–	–	0.158 µM (active)	inactive	inactive
COC(=O)[C@@]1(Cc2ccc(F)cc2)[C@H]2c3cc(C(=O)N4CCCC4)n(Cc4ccc(C)o4)c3C[C@H]2CN1C(=O)c1ccccc1	10 µM (active)	inactive	inactive	3.16 µM (active)	inactive	3.98 µM (active)	5.01 µM (active)	–
O=C(NCCc1c[nH]c2ccccc12)[C@H]1C[C@@H]1[C@H](NP(=O)(c1ccccc1)c1ccccc1)c1ccccc1	12.6 µM (active)	inactive	inactive	1.58 µM (active)	inactive	2 µM (active)	1.26 µM (active)	–
CNC(=O)[C@H](C)[C@H]1C[C@]1(C)[C@H](NC(=O)OCc1ccccc1)c1ccccc1	20 µM (active)	inactive	inactive	2 µM (active)	inactive	–	–	–
CCCCCC1=C2CNC(CC(C)C)(C(=O)OC)C=C2C(C)C1=O (stereo not given)	25.1 µM (active)	inactive	inactive	–	inactive	3.16 µM (active)	–	5.01 µM (active)

SMILES	Potency [1]	Potency [2]	Potency [3]	Potency [4]	Potency [5]	Potency [6]	Potency [7]	Potency [8]
CC(=O)N[C@H](c1ccccc1)[C@@]1(C)C[C@@H]1[C@@H](C)C(=O)Nc1ccc2ccccc2c1	15.8 µM (active)	inactive	inactive	7.94 µM (active)	inactive	–	5.01 µM (active)	2 µM (active)
COC(=O)[C@@H]1C[C@H]1[C@@H](NC(=O)c1cnccn1)c1ccccc1	12.6 µM (active)	inactive	inactive	–	inactive	–	–	–
COC(=O)[C@@]1(Cc2ccc(OC)cc2)[C@H]2c3cc(C(=O)N4CCCC4)n(CCc4c[nH]c5cc(F)ccc45)c3C[C@H]2CN1C(=O)c1ccccc1	39.8 µM (active)	inactive	inactive	1.26 µM (active)	inactive	–	3.98 µM (active)	–
CCCC1(C(=O)OC)C=C2C(=C(C)C(=O)C2C)CN1 (stereo not given)	inactive	inactive	inactive	–	inactive	–	–	–
C[C@@H](C(=O)Nc1ccc2ccccc2c1)[C@@H]1C[C@@]1(C)[C@@H](NC(=O)OCc1ccccc1)c1ccccc1	15.8 µM (active)	inactive	inactive	7.94 µM (active)	inactive	–	3.16 µM (active)	–
O=C(N[C@@H](c1ccccc1)[C@@H]1C[C@H]1C(=O)NCc1ccccn1)OCc1ccccc1	10 µM (active)	inactive	inactive	6.31 µM (active)	inactive	–	7.94 µM (active)	–
COC(=O)C1(CC(C)C)C=C2C(=C(c3ccccc3)C(=O)C2C)CN1 (stereo not given)	15.8 µM (active)	inactive	inactive	–	inactive	–	–	–
COC(=O)[C@@]1(Cc2ccc(F)cc2)[C@@H]2[C@@H](CC(=O)[C@H]2CC(=O)C(=O)N2CCCC2)CN1C(=O)c1ccccc1	inactive	inactive	inactive	1.58 µM (active)	inactive	–	–	–
CC1(C)C(=O)C(c2ccccc2)=C2CN3C(=O)N(CCc4ccccc4)C(=O)C3(Cc3ccccc3)C=C21 (stereo not given)	6.31 µM (active)	inactive	inactive	2 µM (active)	inactive	–	–	–
C=C(CC1([C@@H](NP(=O)(c2ccccc2)c2ccccc2)[C@H]2C[C@@H]2CCCC)CC1)c1cccc(OC)c1	12.6 µM (active)	inactive	inactive	2.51 µM (active)	inactive	–	–	–
C[C@@H](C(=O)Nc1ccc2ccccc2c1)[C@H]1C[C@]1(C)[C@H](NC(=O)Oc1ccc(F)cc1)c1ccccc1	inactive	inactive	inactive	0.794 µM (active)	inactive	–	–	2.51 µM (active)
C[C@@H](C(=O)NCc1ccccn1)[C@H]1C[C@]1(C)[C@H](NC(=O)OCc1ccccc1)c1ccccc1	25.1 µM (active)	inactive	inactive	5.01 µM (active)	inactive	–	2 µM (active)	12.6 µM (active)
Cc1cc(CNC(=O)[C@H]2C[C@@H]2[C@H](NP(=O)(c2ccccc2)c2ccccc2)c2ccccc2)nn1C	inactive	inactive	inactive	2.51 µM (active)	inactive	–	–	–
COC(=O)[C@@]1(Cc2ccc(F)cc2)[C@H]2c3cc(C(=O)N(C)C)n(Cc4c(CO)[nH]cc(C)c4=O)c3C[C@H]2CN1C(=O)c1ccccc1	25.1 µM (active)	inactive	inactive	1.58 µM (active)	inactive	–	–	–
COC(=O)[C@@]1(Cc2ccc(F)cc2)[C@@H]2C(=CC(=O)[C@H]2CC(=O)C(=O)N(C)C)CN1C(=O)c1ccccc1	inactive	inactive	inactive	–	inactive	–	–	–
COC(=O)[C@@]1(Cc2ccccc2)[C@H]2c3cc(C(=O)N4CCCC4)n(Cc4nc5ccccc5[nH]4)c3C[C@H]2CN1C(=O)c1ccccc1	12.6 µM (active)	inactive	inactive	1.26 µM (active)	inactive	–	–	7.94 µM (active)
COc1ccc(COC2OC[C@]3(C)[C@H]4C5=C(CN3C(=O)OC(C)(C)C)[C@H](C)C(CO)C(CO)C5CC[C@@H]24)cc1 (stereo not given in full)	inactive	inactive	inactive	7.94 µM (active)	inactive	–	–	–
COC(=O)C1(Cc2ccccc2)C2c3cc(C(=O)N4CCCC4)n(Cc4ccc(OC(F)(F)F)cc4)c3CC2CN1C(=O)c1ccccc1 (stereo not given)	inactive	inactive	inactive	3.16 µM (active)	inactive	–	–	–
CCCC[C@@H]1C[C@H]1C(NC(=O)c1cccnc1)c1ccc(Cl)cc1 (stereo not given in full)	7.94 µM (active)	inactive	inactive	0.0794 µM (active)	inactive	–	2 µM (active)	–
COC(=O)[C@H]1C[C@@H]1[C@H](NC(=O)c1ccccc1)c1ccccc1	15.8 µM (active)	inactive	inactive	inactive	–	–	7.94 µM (active)	–
